{"source": "the supplement of paper PMC6555819"}
{"test_system": "VDR:RXRa (NR concentration 270 nM, RXRa partner concentration 90 nM)", "test": "PBM binding z-score (relative to random genomic background probes); higher = stronger binding; sequences stand for … in GC…GCGATTGACAGCGTAGAATGAAGG", "experimental": "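Protein-binding microarray (Agilent 4x180K custom design, double-stranded 60-nt probes: 5' GC cap, 34-nt variable region, 24-nt constant primer region; full probe sequence given). Purified or IVT nuclear receptor:RXRα heterodimers (3:1 NR:RXRα, mostly 270:90 nM) or homodimers were incubated for 1 h in PBS with 2% milk and no ligand, then detected with Alexa488 antibodies. Fluorescence from o1-orientation probes (~5 replicates averaged) was converted to z-scores against 500 random hg19 background probes. Variable regions are seed direct-repeat (DR0–DR5) sites, all their single-nucleotide variants and half-site ablations.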"}
{"sequence": "TCATTTAGGTAAAAGGTGAAAGTCGGTGTGGTAA", "PBM binding z-score": 1.4}
{"sequence": "ATCTCTAGATAACAAGTTCAGTGAAAGAGAGGAC", "PBM binding z-score": 1.45}
{"sequence": "CGTACAAGGTCATAGGAGGTCAGTGAAGACAGAT", "PBM binding z-score": 6.79}
{"sequence": "TCTTGTAGATCAATAGAGTTTAAGAAAGTGCGCT", "PBM binding z-score": 1.23}
{"sequence": "ACTAGCAGGCCCAGGGTCACTCAAGATTAGTCCG", "PBM binding z-score": 2.19}
{"sequence": "TCCTATAGGTAATACAGGTGAAAGTCGGCATCTA", "PBM binding z-score": 0.718}
{"sequence": "CCTACTGGGCCACGAAAGGTCATTGATTCAGTGA", "PBM binding z-score": 4.21}
{"sequence": "GCGACTGTGGCAAAGCAGGTTACCATAAGGTTGG", "PBM binding z-score": -0.352}
{"sequence": "CGTCCAAGGTCAGAGAAGTCAGTGAATGCCGAGT", "PBM binding z-score": 3.15}
{"sequence": "CCTACTGGGGCAAGGTCATTGATCAGTCAAAGCA", "PBM binding z-score": 3.59}
{"sequence": "TCGAGTAGGATACCAATGGGGCATTCAGCTTTCT", "PBM binding z-score": -0.497}
{"sequence": "CCTACTGTGCCATCAGGTCATTGATATCAACGTT", "PBM binding z-score": 2.56}
{"sequence": "ATACCAAGGTGATCGTGAGCTCGTTGATACTAAC", "PBM binding z-score": -0.0163}
{"sequence": "TAGCCTAGGTCATTGGTCCAGTATAGTACGCATC", "PBM binding z-score": 2.55}
{"sequence": "CCTTACGGGTCACTCCAGGTTTTAGCATCGGAGT", "PBM binding z-score": 3.47}
{"sequence": "TCTCGGAGGACACGAAGGTCAGGGCTTTCCAGAG", "PBM binding z-score": 2.24}
{"sequence": "CAAACTAGGTCAAGAGCTCAAAGTCCGCTTCCCG", "PBM binding z-score": 1.29}
{"sequence": "ATCGAAAGGTCGAATGTGAGTATACCCACCCGAA", "PBM binding z-score": 2.84}
{"sequence": "CAGCCTGGGTCAGGGCCAGTATAGGAGGAACGTT", "PBM binding z-score": 0.152}
{"sequence": "AGTCAAAGTCCACTAGGTAACGTAAGATTCAGCT", "PBM binding z-score": -0.0687}
{"sequence": "CCTTACGGGTCACTCCAGGTTATCGCATCGGAGT", "PBM binding z-score": 4.2}
{"sequence": "ATATGTAGGTTATCGGGTCCTTCAGTTTGCGCAT", "PBM binding z-score": 3.81}
{"sequence": "CGTCCAATGTCAGAGAGGTCAGTGAATGCCGAGT", "PBM binding z-score": 5.22}
{"sequence": "CGTCAAAGTTCAAGTAAGGTAACGTAAAGCACGC", "PBM binding z-score": 4.46}
{"sequence": "CGAACTAGATCAAGGACAGTGAATCTCCGCACGC", "PBM binding z-score": -0.37}
{"sequence": "GCTAGTTGGTCAGTAATAGGTCACACACCGGTCG", "PBM binding z-score": 1.73}
{"sequence": "AGACCGAGGGCAATGAGTTGATAGCACGGGTGGC", "PBM binding z-score": 4.82}
{"sequence": "GGAAGGAGGGCAAGTTGATAGCAGAGTTTGATGG", "PBM binding z-score": 0.934}
{"sequence": "GCGACTGGGGCAAAGCAGGTTCCCATAAGGTTGG", "PBM binding z-score": -0.543}
{"sequence": "TAGCCTAGGTCATTCAGGGACCAGTATAGAAAGC", "PBM binding z-score": 2.57}
{"sequence": "CCTTACGGGTCACTGACAGGTTGTAGCATTTGGA", "PBM binding z-score": 3.34}
{"sequence": "CGAACTAGGTCAGAACAGGACAGTAAAGGATGAT", "PBM binding z-score": 0.971}
{"sequence": "CGAACGAGGGCATGAGTTGAAAGCAAATGCCGAT", "PBM binding z-score": 1.25}
{"sequence": "TCTAGTTGGTCAAAGCTCACACACTCGAAATGCG", "PBM binding z-score": 0.632}
{"sequence": "CCATACGGGTCACTCCAGGTTATAGCATCGGAGT", "PBM binding z-score": 4.11}
{"sequence": "ATCGAAAGGTCGTTAGGTGAGTATACAGAAAGGC", "PBM binding z-score": 3.58}
{"sequence": "TAGCCTAGGTCAGATCGGGCCACTATACGCTATA", "PBM binding z-score": 1.39}
{"sequence": "CCTTACGGGTCACTAACAGGTTATAGCATTTGGA", "PBM binding z-score": 3.28}
{"sequence": "TTACCAAGGTGAAAGGTCGATGATGCACGCCTTG", "PBM binding z-score": 2.23}
{"sequence": "TCTAATAGTTGATTAGGGCAACCGAAACAGCGGA", "PBM binding z-score": 0.582}
